Source: PubChem BioAssay (Sanford-Burnham Center for Chemical Genomics)
CYP2C9 inhib: blockers of cytochrome P450 2C9 activity – biochemical, luminescence, ADME assay, primary screen | P11712 | CYP2C9 Supersomes, luciferin-H conversion | inhibition, % at 5 µM | hit rate 20% among 96,000 | AID 777, 2007;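 active means blocking of liver enzyme CYP2C9 beyond about 50% at 5 µM, limit read from the data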
CYP2C19 inh: blockers of cytochrome P450 2C19 activity – biochemical, luminescence, ADME assay, primary screen. P33261. CYP2C19 Supersomes, luciferin-H EGE luminescence, 30 min. inhibition, % at 5 µM. hit rate 21% among 96,000. AID 778, 2007;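 active means CYP2C19 inhibition above a set limit at 5 µM in the primary screen, cut at about 50% in these data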;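 further: plate controls were negative control wells for no effect and 2.5 mM tranylcypromine positive control for full effect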
CYP2C9 activ: human CYP2C9 activators, primary screen, biochemical, luminescence. Cytochrome P450 2C9 (Homo sapiens), P11712. recombinant CYP2C9, luciferin-H conversion; stronger effect = higher value; factor 1 = untreated enzyme, 0 = blocked. activation factor at 5 µM. hit rate 1.4% among 96,000. AID 1024, 2008;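 active means activation factor of 2 or more for CYP2C9 at a 5 µM dose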;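 further: 0 = sulfaphenazole-blocked wells and 1 = vehicle-only wells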
Pyk2 oligo antag: antagonists of Pyk2 self-association, primary screen, Q293 cells, FERM NanoBiT luminescence, HTS. Protein-tyrosine kinase 2-beta (Homo sapiens), Q14289. stronger effect = lower value. z-score (the deposit names both 25 µM and 10 µM). hit rate 0.83% among 99,000. AID 1347419, 2020;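 active means Z-score of -3 or lower, scaled per plate to the spread of control and sample wells; inactive means z-score above -3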;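 further: negative z-score means lost luminescence so less FERM oligomerization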
Target sequence (Q14289 whole entry, looked up): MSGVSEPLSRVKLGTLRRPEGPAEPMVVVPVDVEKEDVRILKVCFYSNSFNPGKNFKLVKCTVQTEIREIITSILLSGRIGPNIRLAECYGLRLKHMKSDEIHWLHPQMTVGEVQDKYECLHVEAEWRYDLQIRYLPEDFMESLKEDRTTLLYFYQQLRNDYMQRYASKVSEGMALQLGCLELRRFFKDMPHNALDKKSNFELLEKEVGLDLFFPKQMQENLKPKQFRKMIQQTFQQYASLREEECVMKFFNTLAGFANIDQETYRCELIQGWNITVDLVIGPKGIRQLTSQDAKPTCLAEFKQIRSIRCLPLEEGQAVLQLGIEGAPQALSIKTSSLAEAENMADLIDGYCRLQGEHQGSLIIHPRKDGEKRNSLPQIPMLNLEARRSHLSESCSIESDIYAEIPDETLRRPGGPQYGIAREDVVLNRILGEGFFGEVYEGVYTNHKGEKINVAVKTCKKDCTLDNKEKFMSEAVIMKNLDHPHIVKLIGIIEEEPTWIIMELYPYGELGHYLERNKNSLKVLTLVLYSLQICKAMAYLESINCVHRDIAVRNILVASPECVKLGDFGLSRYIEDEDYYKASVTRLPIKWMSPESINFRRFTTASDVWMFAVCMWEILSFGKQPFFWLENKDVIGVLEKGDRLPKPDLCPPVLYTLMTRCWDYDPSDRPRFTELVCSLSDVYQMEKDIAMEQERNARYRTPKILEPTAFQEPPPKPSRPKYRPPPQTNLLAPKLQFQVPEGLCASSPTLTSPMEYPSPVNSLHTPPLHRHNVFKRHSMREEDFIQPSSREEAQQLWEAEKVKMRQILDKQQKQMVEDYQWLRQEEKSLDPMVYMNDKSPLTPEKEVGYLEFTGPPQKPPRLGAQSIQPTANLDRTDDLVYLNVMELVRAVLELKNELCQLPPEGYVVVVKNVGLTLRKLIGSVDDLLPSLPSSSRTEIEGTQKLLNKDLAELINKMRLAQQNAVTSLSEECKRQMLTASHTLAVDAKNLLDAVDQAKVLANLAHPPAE
CYP2C19 act: human CYP2C19 activators, primary screen, biochemical, luminescence; recombinant CYP2C19, luciferin-H EGE luminescence; stronger effect = higher value; 0 = fully inhibited enzyme, 1 = untreated enzyme; activation factor at 5 µM; 96,000 tested, under 10 active; AID 1025, 2008;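 active means activation factor of at least 2 at 5 µM in the primary screen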;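 further: 0 = wells with 2.5 mM tranylcypromine and 1 = vehicle-only wells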
* = called active by the depositor; · = no result given. A selection: hits, their analogues and other compounds. The true share with any hit is near 28%.

SMILES | CYP2C9 inhib | CYP2C19 inh | CYP2C9 activ | Pyk2 oligo antag | CYP2C19 act
CC(NCc1ccco1)C(=O)N1CCc2ccccc2C1 (stereo unspecified) | 10 | 50 | 0.9 | 0.45 | 0.5
COC(=O)CC1=C(C)C(=O)CC2C(C)(C)CCCC12C (stereo unspecified) | 17 | 57* | 0.8 | -0.94 | 0.4
O=S(=O)(c1ccc2c(c1)OCCO2)N1CCN(Cc2ccccc2)CC1 | -40 | 82* | 1.4 | -2.6 | 0.2
CCOC(=O)c1ccc2c(c1)nc(C1CCN(S(=O)(=O)c3cccs3)CC1)n2CC | 87* | 84* | 0.1 | -1.5 | 0.2
Cc1ccc(-n2nc(C)c(NS(=O)(=O)c3ccccc3)c2C)cc1C | 96* | 42 | 0 | -0.97 | 0.6
O=C(CSc1n[nH]c(-c2ccccc2)n1)Nc1ccc(Br)cn1 | · | · | · | -1.2 | ·
Cc1ccc2c(CSc3nnc4ccccn34)cc(=O)oc2c1C | · | · | · | 0.62 | ·
COC(=O)c1ccccc1NC(=O)COC(=O)CSCC(=O)N1CCOCC1 | -3 | 7 | 1 | -0.63 | 0.9
O=C(CSc1nc2ccccc2o1)Nc1cc(C(F)(F)F)ccc1N1CCOCC1 | 39 | 46 | 0.6 | -1.2 | 0.5
COc1ccc(S(=O)(=O)N2CCN(CC(=O)Nc3cccc(F)c3)CC2)cc1 | -37 | 54* | 1.4 | -0.95 | 0.5
CCn1c2ccccc2c2cc(NC(=O)N3CCOCC3)ccc21 | -43 | 52* | 1.4 | -0.3 | 0.5
Cc1nc(N)sc1Cc1ccc2c(c1)OCO2 | -6 | 46 | 1.1 | -0.07 | 0.5
Cc1ccc(C(=O)Nc2nc3ccc(S(C)(=O)=O)cc3s2)s1 | 1 | -9 | 1 | -0.92 | 1.1
CCc1ccc(CCC(=O)Nc2ccccc2C(=O)O)o1 | 52* | 13 | 0.5 | -1.1 | 0.9
O=C(O)c1cc(NCc2cccs2)ccc1N1CCOCC1 | -1 | -2 | 1 | 0.28 | 1
COc1ccc(OCC(=O)N2CCN(S(=O)(=O)c3ccc(Cl)cc3)CC2)cc1 | 9 | -4 | 0.9 | 0.1 | 1
O=C(COc1cc(Cl)c(Cl)cc1Cl)Nc1ccncc1 | 100* | 99* | 0 | 2.9 | 0
COc1ccc(NC(=O)CNS(=O)(=O)c2cccs2)cc1 | 40 | 53* | 0.6 | 0.94 | 0.5
COCC(=O)Nc1cccc2ccccc12 | -19 | -3 | 1.2 | 0.4 | 1
CSc1nnc(-c2ccccc2N=Cc2c(C)[nH]n(-c3ccccc3)c2=O)c(=O)[nH]1 | 32 | -2 | 0.7 | -1.1 | 1
Cn1cc(SCC(=O)O)c2ccccc21 | 3 | 3 | 1 | 0.93 | 1
CC1CCCN(c2ccc(/C=C(\C#N)c3nn(-c4ccccc4)c(N)c3C#N)cc2[N+](=O)[O-])C1 (stereo unspecified) | 80* | 35 | 0.2 | -1.6 | 0.6
COc1ccc(NC(=O)c2ccccc2NC(=O)CSc2ccc(Cl)cc2)cc1 | 62* | 62* | 0.4 | 0 | 0.4
COc1ccc(N(CC(=O)NCC2CCCO2)C(=O)CCC(=O)Nc2nccs2)cc1 (stereo unspecified) | · | · | · | 0.38 | ·
COc1cccc(CN2C(=O)CCC2(C)C(=O)NC2CCCC2)c1 (stereo unspecified) | -79 | 20 | 1.8 | 0.79 | 0.8
SMILES | CYP2C9 inhib | CYP2C19 inh | CYP2C9 activ | Pyk2 oligo antag | CYP2C19 act
Cc1nn(-c2ccc(F)cc2)c(C)c1NS(=O)(=O)c1ccc(Cl)cc1 | 91* | 100* | 0.1 | -0.26 | 0
COC(=O)c1cccc(S(=O)(=O)N2CCCCC2)c1 | 8 | 58* | 0.9 | 0.79 | 0.4
C=CCNc1nc(N2CCCCC2)c(C#N)c2c1CN(Cc1ccccc1)CC2 | 90* | 62* | 0.1 | -0.28 | 0.4
CCOc1ccc(N(CC(=O)NC2CCCC2)C(=O)CCCC(=O)Nc2ccccn2)cc1 | 14 | 20 | 0.9 | 3.1 | 0.8
CC(C)NC(=O)C(OC(=O)c1ccccc1)C(OC(=O)c1ccccc1)C(=O)O (stereo unspecified) | -2 | -5 | 1 | 0.79 | 1.1
COc1ccc(N/C=C(/C(C)=O)c2ccccc2)cc1 | 90* | 89* | 0.1 | 1.5 | 0.1
COc1ccccc1-c1nc(C#N)c(N2CCN(c3ccccc3)CC2)o1 | 0 | 80* | 1 | 0.8 | 0.2
C=CCOC(=O)C1=C(C)Nc2ncnn2C1c1cccs1 (stereo unspecified) | 32 | 42 | 0.7 | -0.17 | 0.6
COc1cc(S(=O)(=O)N2CCN=C2c2ccccc2)ccc1F | -10 | 74* | 1.1 | -0.04 | 0.3
COc1ccc(-c2n[nH]c(C)c2-c2cnn(-c3ccccc3)c2)c(O)c1 | · | · | · | -0.58 | ·
CCCc1cc(=O)[nH]c(SCC(=O)N(C)C2CCS(=O)(=O)C2)n1 (stereo unspecified) | 1 | 45 | 1 | 0.21 | 0.5
CCN(CC)S(=O)(=O)c1cccc(C(=O)Nc2cccc(C)c2)c1 | 32 | 44 | 0.7 | 0.56 | 0.6
CCOC(=O)c1cnc(SC)nc1Sc1ccccc1 | 60* | 3 | 0.4 | -2.1 | 1
CCCCSc1nc(C)c(CC(=O)O)c(=O)[nH]1 | 5 | 1 | 1 | -0.23 | 1
O=C(CCCn1c(=O)[nH]c2cc(Cl)ccc2c1=O)NCCCN1CCCC1=O | 12 | -12 | 0.9 | 0.44 | 1.1
O=C(Nc1ccccc1)c1ccc(NC2CCCCC2)c(S(=O)(=O)N2CCOCC2)c1 | 82* | 83* | 0.2 | -2.4 | 0.2
CCOc1ccccc1CN(CCc1ccc2c(c1)OCO2)Cc1ccccn1 | 58* | 98* | 0.4 | 0.83 | 0
O=C(CN1CCN(Cc2ccccc2)C1=O)NCc1cccs1 | 17 | 30 | 0.8 | · | 0.7
CN(C)c1nc(SCc2ccccc2)nc(N2CCOCC2)n1 | 9 | 33 | 0.9 | 0.16 | 0.7
COC(=O)Nc1ccc2ncn(C)c(=O)c2c1 | -4 | -6 | 1 | · | 1.1
O=C(Cn1cnc2ccccc2c1=O)N1CCN(Cc2ccccc2)CC1 | 3 | -5 | 1 | 1.1 | 1.1
CCCCCNc1c(C(=O)OCC)c(=O)[nH]c2ccccc12 | 22 | 9 | 0.8 | 0.05 | 0.9
Cc1ccc(Cl)cc1N1CCN(C(c2cccnc2)c2nnnn2C2CCCCC2)CC1 (stereo unspecified) | 93* | 98* | 0.1 | -1.6 | 0
O=C(Oc1ccc(Br)cc1C(=S)N1CCCCC1)c1cc([N+](=O)[O-])cc([N+](=O)[O-])c1 | 0 | 62* | 1 | -1.4 | 0.4
O=C(NCCCN1CCN(c2cccc(Cl)c2)CC1)c1ccc(N2CCCC2=O)cc1 | 66* | 49 | 0.3 | 0.7 | 0.5
CCNc1nc2c(c(=O)[nH]c(=O)n2C)n1Cc1ccc(F)cc1 | -7 | -7 | 1.1 | · | 1.1
COc1ccccc1CNC(=O)C(CCSC)NS(=O)(=O)c1ccc2c(c1)oc(=O)n2C (stereo unspecified) | 4 | 91* | 1 | 2.6 | 0.1
CC(C)(C)N=Cc1cc(-c2ccccc2)sc1O | 6 | 8 | 0.9 | -0.22 | 0.9
COC(=O)C1C(=O)C2=C(CC1C)NC(C)=C(C(=O)OC1CCCCC1)C2c1ccc(N(C)C)cc1 (stereo unspecified) | · | · | · | -1.1 | ·
